Assay results taken from paper PMC7819943, “Rice protein-binding microarrays: a tool to detect cis-acting elements near promoter regions in rice”.
In all, about 68,000 sequences were measured (“fluorescence intensity (a.u.)”: median about 9,100, highest 2% from about 16,000 on). This excerpt belongs to a sample that is enriched for the highest values.

target: OsWRKY34 (Oryza sativa, UniProt Q0JBA9 1-250); experiment: protein-binding microarray (RPBM); PBS, 2% BSA, 51.3 ng/ul salmon testes DNA, 50 uM zinc acetate, 200 nM TF, 25 C, 1 h; high values mean tight binding; details: protein: recombinant; tags: N-terminal polyhistidine and DsRed monomer fusion (pET32a); label: CyDye5-dUTP incorporated in the synthesized complementary strand; 3' TTTTT single-stranded linker to array surface; dsDNA, one strand shown
Summary of the method: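 Binding signal here means per-feature fluorescence intensity in arbitrary units. The values were read on an Axon 4000B scanner after a custom Agilent array, double-stranded by primer extension with Cy5-dUTP, was incubated with 200 nM protein at 25 °C for 1 h in PBS with 2% BSA, salmon testes DNA and 50 µM zinc acetate, then washed. The proteins were transcription factors with an N-terminal polyhistidine tag and DsRed, expressed in E. coli BL21-CodonPlus and purified on Ni–NTA.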

Sequence of OsWRKY34 (Q0JBA9 entry or part of it): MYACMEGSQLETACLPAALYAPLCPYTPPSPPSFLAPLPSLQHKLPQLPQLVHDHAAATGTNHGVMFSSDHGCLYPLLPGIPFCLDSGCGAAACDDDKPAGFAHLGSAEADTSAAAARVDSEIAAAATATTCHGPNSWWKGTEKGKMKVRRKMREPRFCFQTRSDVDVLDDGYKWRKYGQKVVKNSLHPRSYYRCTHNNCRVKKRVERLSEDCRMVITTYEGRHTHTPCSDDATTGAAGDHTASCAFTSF

Row | Sequence | binding signal
1 | GGTTTGTTTGTCGTTCATGTGACGAGCGCATCCGTTTTCCCGGAGTCACCTAGTGCAG | 9140 fluorescence intensity (a.u.)
2 | GACCTTTGGGTAGGGGTGGGGATGGGGCGAAATTACTAAACGGAGTCACCTAGTGCAG | 30300 fluorescence intensity (a.u.)
3 | CATAAACGACGCCGCATCAGACAAACTAAACGCGACAATACGGAGTCACCTAGTGCAG | 8100 fluorescence intensity (a.u.)
4 | TAGAGGGATGGGCTATTAAGTGTTTTATTTGGTTGGGAGACGGAGTCACCTAGTGCAG | 15200 fluorescence intensity (a.u.)
5 | GCCGCATGGTGGTGCTGGTTGGGGTGGTGGTGGTGGCGGCCGGAGTCACCTAGTGCAG | 14800 fluorescence intensity (a.u.)
6 | CGCGGGTGGTCTGGTCTCTCTCTCGTATCGTATCGTATCACGGAGTCACCTAGTGCAG | 16700 fluorescence intensity (a.u.)
7 | GTTACTGCACATTGACCATCGCGTTACTGCACCGTTCTGCCGGAGTCACCTAGTGCAG | 8940 fluorescence intensity (a.u.)
8 | TTTTTACAACCCTGCGATTCAGATAGACCTTACCATTTTTCGGAGTCACCTAGTGCAG | 8940 fluorescence intensity (a.u.)
9 | CACGACCTTAAGCCTCATAATTTGGACAATCACAGCAACTCGGAGTCACCTAGTGCAG | 9170 fluorescence intensity (a.u.)
10 | GGGATTGGATTGGGTTGGGTTGGATTGGAGAGAGAGAATGCGGAGTCACCTAGTGCAG | 31400 fluorescence intensity (a.u.)
11 | ATTCGTTCTGGTTTTCTTCGGGGTTTATTGATTCACGCGACGGAGTCACCTAGTGCAG | 18200 fluorescence intensity (a.u.)
12 | CTCTATTCGTTTTTCATATTATAAGTCGTTTGACGTTTTTCGGAGTCACCTAGTGCAG | 9170 fluorescence intensity (a.u.)
13 | TTTAGCACGTATTTGACCGTTCGTCTTATTCAAAAACTTTCGGAGTCACCTAGTGCAG | 8790 fluorescence intensity (a.u.)
14 | GATTGGGTTGTTTGCGGGGCTAAGTTCCTAATTTTAATGACGGAGTCACCTAGTGCAG | 11500 fluorescence intensity (a.u.)
15 | ATTTAGAGTTGACTTTGGTTTATTTTTCATTGAAGTTTATCGGAGTCACCTAGTGCAG | 9450 fluorescence intensity (a.u.)
16 | TTTTATATCCCTCACCGTACGATCCAACGTTCCGATTTCTCGGAGTCACCTAGTGCAG | 8890 fluorescence intensity (a.u.)
17 | GTCGGCGTCGGCGTCGGCGTCGGCGGGCGGGAGGCGGGAGCGGAGTCACCTAGTGCAG | 8650 fluorescence intensity (a.u.)
18 | GTAGGAGGGTGGTTGGTTGTAGAATGGGAAGAAATTTGAACGGAGTCACCTAGTGCAG | 11100 fluorescence intensity (a.u.)
19 | CATGTAATTCTCTTCACTTTTGCTTGTTTGGGTTGTGAAACGGAGTCACCTAGTGCAG | 10100 fluorescence intensity (a.u.)
20 | AATAGCCTCGTCCCTGTAAACTCCCAATCCCTTTTTAAAACGGAGTCACCTAGTGCAG | 8420 fluorescence intensity (a.u.)
21 | CCTTCTTTCCCTTTTCCCATCTGGCAAGATTTTTCTTATTCGGAGTCACCTAGTGCAG | 9610 fluorescence intensity (a.u.)
22 | TTGTTTGACTCTTTTTTAATTAAATTTCTATAAGTTTAATCGGAGTCACCTAGTGCAG | 8280 fluorescence intensity (a.u.)
23 | AGCTTCCTCCGTTTTTTTCTTTCTTTCTTTCTTTTTTTTTCGGAGTCACCTAGTGCAG | 11800 fluorescence intensity (a.u.)
